Data published in the OligoGym collection.

Each sequence was assayed against HSF2 (assay: pooled miR-30 sensor sort-seq; sequence = guide strand). Settings: shRNA.
Also: reference of the scale not given here.

Sequence	sensor-assay potency score (higher = more potent)
TTCCTGTTTTATCTGAACCTTC	-0.752
TAACTTGTTGCTGTTGTGCATG	-0.847
TTAGTTTCTGGAATAACTGGGA	-0.0464
TTTGAAGATGAAACCTTCCTTT	0.173
TACATCTGCGTAACTATGCAGC	-0.31
TAAAACTAGTCCAACTAACTGG	-0.42
TTCATTGTCATCTTCAACGATG	-0.744
TAAACTGGACAATCTTTCGAAT	-0.594
TTGAACATGAATAAACGTCTTT	0.178
TTTCTTGCTTTACAATTCCAGA	-1.24
TATGCAGCTGAGTAACACCTGA	-0.731
TAAACCTTCAGTCCTACTGTGT	-0.618

The sequences below were run against HSP90AA1 in the same assay as above. Settings: shRNA.

Sequence	sensor-assay potency score (higher = more potent)
TTGATCGATGTACTTTTCCTTA	-0.594
TTGCTTTGTTGCAACATCTCAC	0.536
TTTCTCTTCTTCATCCTCTGGA	0.444
TTTTTGACCAAATTCTTCCTGA	0.315
TTGAGTTGTCTCTTAGGGCTTG	0.45
TACAATTTGATGTTGTTCTTTT	-0.348
TCGGTTTGACACAACCACCTTT	-0.307
TTATCCATGATGAAAACTCTGC	-0.426
TACAACTTTAAGCAGAATGTGA	-0.45
TTGATCATCCTGTAGATCCTGT	0.84
TTCTCCTTCATTCTGGTGCAGT	-0.91
TTTGTTGCAACATCTCACGGGA	0.467

What follows are sequences tested against HSP90B1 in the same assay as above. Settings: shRNA.

Sequence	sensor-assay potency score (higher = more potent)
TTTTACATCAAGAATAGTCAGT	0.0481
TTGCTGAAGAGTCTCGCGGGAA	-0.855
TTTGTGATGCATTTAATCCATC	-1.31
TATCATTGTATTTATCATCAGC	-0.644
TTTCATCGAACTTCACTCCTTC	0.873
TTTTTAACCAACTCTTCTCTGG	-0.121
TTCTTGATCATGTCCAGCGTTT	-0.303
TTTTGAAGTGACAATAACCTTA	0.45
TTTATCATCAGCAATCTTCTTG	0.391
TTTGAAGTGACAATAACCTTAT	-0.631
TTCATCGTCAGCTCTGACCGAC	0.128
TTAAAAACTCGCTTGTCCCAGA	0.327

Each sequence was assayed against HSPA1A in the same assay as above. Settings: shRNA.

Sequence	sensor-assay potency score (higher = more potent)
TTGTCCAGCACCTTCTTCTTGT	0.221
AAATTGAGAACTGACAAACAGA	-0.814
TTCTTCTTGTCGGCCTCGCTGA	-0.634
